Measured values reported in PubChem BioAssay AID1159580 (chemical genetic matrix, 2015).
The whole screen tested about 5,500 compounds, of which about 2,000 (36%) were called active. Roughly 18% stayed inconclusive and do not appear here. The list shows a part of the results. Values without a mark were called inactive. Cut-off read from the data, not from the text of the source: active = normalized growth mostly below about 0.91 (no sharp cut-off); inconclusive = no clear call, values can overlap the other calls; inactive = mostly above about 0.92.

Test: chemical genetic growth profiling, strain panel (AID 1159580);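 note: tested at 20 µM; growth read once vehicle control cultures reached saturation at 30 °C; 1 = growth at the plate median or of vehicle wells; lower values mean less growth of the strain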
Details: growth OD

CCc1ccc2c(O)c3c(cc2c1C(=O)OC)C(=O)c1c(O)ccc(O)c1C3=O
normalized growth (S. cerevisiae deletion strains, locus YJR066W, strain TOR1, hits give low values): 0.895 | normalized growth (S. cerevisiae deletion strains, locus YJR075W, strain HOC1, hits give low values): 0.981 | normalized growth (S. cerevisiae deletion strains, locus YKL068W, hits give low values): 0.99 | normalized growth (S. cerevisiae deletion strains, locus YKL085W, strain MDH1 (second series), hits give low values): 1.05 | normalized growth (S. cerevisiae deletion strains, locus YKL085W, strain MDH1, hits give low values): 1.05 | normalized growth (S. cerevisiae deletion strains, locus YKL160W, strain elf1, hits give low values): 0.996 | normalized growth (S. cerevisiae deletion strains, locus YKR001C, strain vps1, hits give low values): 0.99 | normalized growth (S. cerevisiae deletion strains, locus YKR026C, strain gcn3, hits give low values): 0.979 | normalized growth (S. cerevisiae deletion strains, locus YKR091W, strain srl3, hits give low values): 0.995 | normalized growth (S. cerevisiae deletion strains, locus YLL001W, strain dnm1, hits give low values): 0.973 | normalized growth (S. cerevisiae deletion strains, locus YLL026W, hits give low values): 0.983 | normalized growth (S. cerevisiae deletion strains, locus YLL041C, strain sdh2, hits give low values): 0.999 | normalized growth (S. cerevisiae deletion strains, locus YLR027C, strain aat2, hits give low values): 0.994 | normalized growth (S. cerevisiae deletion strains, locus YLR039C, strain RIC1, hits give low values): 0.961 | normalized growth (S. cerevisiae deletion strains, locus YLR058C, strain SHM2, hits give low values): 0.956 | normalized growth (S. cerevisiae deletion strains, locus YLR102C, strain apc9, hits give low values): 0.999 | normalized growth (S. cerevisiae deletion strains, locus YLR113W, strain HOG1, hits give low values): 0.988 | normalized growth (S. cerevisiae deletion strains, locus YLR221C, strain rsa3, hits give low values): 0.969 | normalized growth (S. cerevisiae deletion strains, locus YLR258W, strain gsy2, hits give low values): 0.989 | normalized growth (S. cerevisiae deletion strains, locus YLR262C, strain YPT6 (second series), hits give low values): 0.956 | normalized growth (S. cerevisiae deletion strains, locus YLR262C, strain YPT6, hits give low values): 0.95 | normalized growth (S. cerevisiae deletion strains, locus YLR268W, strain sec22, hits give low values): 0.98 | normalized growth (S. cerevisiae deletion strains, locus YLR320W, strain mms22, hits give low values): 0.98 | normalized growth (S. cerevisiae deletion strains, locus YLR330W, strain CHS5, hits give low values): 1 | normalized growth (S. cerevisiae deletion strains, locus YLR342W, strain FKS1 (second series), hits give low values): 0.977 | normalized growth (S. cerevisiae deletion strains, locus YLR342W, strain FKS1, hits give low values): 0.968 | normalized growth (S. cerevisiae deletion strains, locus YLR357W, strain rsc2, hits give low values): 0.878 | normalized growth (S. cerevisiae deletion strains, locus YLR370C, strain arc18, hits give low values): 0.949 | normalized growth (S. cerevisiae deletion strains, locus YLR371W, strain rom2, hits give low values): 0.995 | normalized growth (S. cerevisiae deletion strains, locus YLR384C, strain iki3, hits give low values): 1 | normalized growth (S. cerevisiae deletion strains, locus YLR418C, strain cdc73, hits give low values): 0.932 | normalized growth (S. cerevisiae deletion strains, locus YML016C, strain PPZ1, hits give low values): 0.983 | normalized growth (S. cerevisiae deletion strains, locus YML032C, strain rad52, hits give low values): 0.932 | normalized growth (S. cerevisiae deletion strains, locus YML120C, strain ndi1, hits give low values): 0.999 | normalized growth (S. cerevisiae deletion strains, locus YML124C, strain tub3, hits give low values): 0.998 | normalized growth (S. cerevisiae deletion strains, locus YMR058W, strain fet3, hits give low values): 0.762 (active) | normalized growth (S. cerevisiae deletion strains, locus YMR078C, strain ctf18, hits give low values): 0.997 | normalized growth (S. cerevisiae deletion strains, locus YMR125W, strain sto1, hits give low values): 1.01 | normalized growth (S. cerevisiae deletion strains, locus YMR129W, hits give low values): 0.966 | normalized growth (S. cerevisiae deletion strains, locus YMR205C, strain PFK2, hits give low values): 0.984 | normalized growth (S. cerevisiae deletion strains, locus YMR223W, strain ubp8, hits give low values): 0.933 | normalized growth (S. cerevisiae deletion strains, locus YMR231W, strain pep5, hits give low values): 0.995 | normalized growth (S. cerevisiae deletion strains, locus YMR307W, strain GAS1, hits give low values): 0.998 | normalized growth (S. cerevisiae deletion strains, locus YNL067W, strain RPL9B, hits give low values): 0.973 | normalized growth (S. cerevisiae deletion strains, locus YNL071W, strain lat1, hits give low values): 1 | normalized growth (S. cerevisiae deletion strains, locus YNL153C, strain GIM3, hits give low values): 0.954 | normalized growth (S. cerevisiae deletion strains, locus YNL183C, strain NPR1, hits give low values): 0.908 | normalized growth (S. cerevisiae deletion strains, locus YNL209W, strain ssb2, hits give low values): 0.981 | normalized growth (S. cerevisiae deletion strains, locus YNL233W, strain BNI4, hits give low values): 0.98 | normalized growth (S. cerevisiae deletion strains, locus YNL248C, strain rpa49, hits give low values): 0.961 | normalized growth (S. cerevisiae deletion strains, locus YNL250W, strain rad50, hits give low values): 0.972 | normalized growth (S. cerevisiae deletion strains, locus YNL271C, strain bni1, hits give low values): 0.965 | normalized growth (S. cerevisiae deletion strains, locus YNL298W, strain CLA4, hits give low values): 0.985 | normalized growth (S. cerevisiae deletion strains, locus YNL307C, strain MCK1, hits give low values): 1 | normalized growth (S. cerevisiae deletion strains, locus YNL322C, strain KRE1 (second series), hits give low values): 0.979 | normalized growth (S. cerevisiae deletion strains, locus YNR049C, strain mso1, hits give low values): 0.967 | normalized growth (S. cerevisiae deletion strains, locus YNR052C, strain pop2, hits give low values): 0.984 | normalized growth (S. cerevisiae deletion strains, locus YOL006C, strain TOP1, hits give low values): 1.07 | normalized growth (S. cerevisiae deletion strains, locus YOL012C, strain htz1): 0.673 | normalized growth (S. cerevisiae deletion strains, locus YOL147C, strain pex11, hits give low values): 1.01 | normalized growth (S. cerevisiae deletion strains, locus YOR001W, strain rrp6, hits give low values): 0.973 | normalized growth (S. cerevisiae deletion strains, locus YOR061W, strain CKA2, hits give low values): 0.957 | normalized growth (S. cerevisiae deletion strains, locus YOR069W, strain VPS5, hits give low values): 0.999 | normalized growth (S. cerevisiae deletion strains, locus YOR070C, strain gyp1, hits give low values): 0.988 | normalized growth (S. cerevisiae deletion strains, locus YOR080W, strain dia2, hits give low values): 0.991 | normalized growth (S. cerevisiae deletion strains, locus YOR083W, strain WHI5, hits give low values): 0.98 | normalized growth (S. cerevisiae deletion strains, locus YOR106W, strain vam3, hits give low values): 0.964 | normalized growth (S. cerevisiae deletion strains, locus YOR136W, strain idh2, hits give low values): 1.01 | normalized growth (S. cerevisiae deletion strains, locus YOR144C, strain elg1, hits give low values): 0.993 | normalized growth (S. cerevisiae deletion strains, locus YOR184W, strain ser1, hits give low values): 0.965 | normalized growth (S. cerevisiae deletion strains, locus YOR231W, strain MKK1, hits give low values): 0.965 | normalized growth (S. cerevisiae deletion strains, locus YOR265W, strain rbl2, hits give low values): 0.987 | normalized growth (S. cerevisiae deletion strains, locus YOR270C, strain vph1, hits give low values): 0.827 | normalized growth (S. cerevisiae deletion strains, locus YOR290C, strain snf2, hits give low values): 0.929 | normalized growth (S. cerevisiae deletion strains, locus YOR316C, strain cot1, hits give low values): 0.992 | normalized growth (S. cerevisiae deletion strains, locus YPL051W, strain arl3, hits give low values): 0.953 | normalized growth (S. cerevisiae deletion strains, locus YPL078C, strain atp4, hits give low values): 0.977 | normalized growth (S. cerevisiae deletion strains, locus YPL106C, strain sse1, hits give low values): 0.974 | normalized growth (S. cerevisiae deletion strains, locus YPL240C, strain hsp82, hits give low values): 0.983 | normalized growth (S. cerevisiae deletion strains, locus YPL241C, strain CIN2, hits give low values): 0.99 | normalized growth (S. cerevisiae deletion strains, locus YPL256C, strain CLN2, hits give low values): 1.03 | normalized growth (S. cerevisiae deletion strains, locus YPR119W, strain clb2, hits give low values): 1 | normalized growth (S. cerevisiae deletion strains, locus YPR141C, strain kar3, hits give low values): 0.979 | normalized growth (S. cerevisiae deletion strains, locus YPR163C, strain tif3, hits give low values): 1.01 | normalized growth (S. cerevisiae deletion strains, locus YPR167C, strain met16, hits give low values): 0.965 | normalized growth (S. cerevisiae deletion strains, strain wtn01, hits give low values): 1 | normalized growth (S. cerevisiae strains, strain wild type, hits give low values): 0.971
